Compound activity deposited in PubChem BioAssay by several laboratories.
This is a sample that favours compounds with a hit; in the whole collection about 6.6% have one here.
Beta cell apopt – blocks beta cell apoptosis; INS-1E cytokine-induced death, ATP luminescence, 48 h; percent of positive-control rescue, neutral wells zero; protection from apoptosis, % (no concentration beside the values); 300,000 compounds, 0.8% hits; AID 435005;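 active = Every replicate reaches about 75%, or at least half do and their mean reaches it too, limit read from the data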;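 also: 0% = cytokine-treated negative control wells and 100% = positive control rescue; higher means more ATP so stronger rescue from cytokine killing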
NR3A LBD binder – modulates the human NR3A ligand-binding domain. NR3A LBD differential scanning fluorimetry, Tm shift; 0% = protein alone, 100% = glycine-bound protein. Tm shift relative to glycine control, % at 25 µM. 340,000 compounds, 2.5% hits. AID 1259313;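 active = melting temperature shift of at least 10% of the positive control shift, at one fixed dose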
Gli-Sufu block – Gli-Sufu pathway antagonism; inhibition, % at 5 µM; AID 588413; Sufu-KO-LIGHT fibroblasts, Gli luciferase reporter luminescence; 340,000 compounds, 0.74% hits;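 active = inhibition above about 55%, limit read from the data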;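 also: 0% = DMSO-treated cells and 100% = wells with medium but no cells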
CSC inhib – blocks cancer stem cells; cancer stem cell-like cells viability, luminescence; inhibition, % at 7.5 µM; AID 2717; 300,000 compounds, 1.1% hits; in the data active = inhibition above about 75%; tested in HMLE shEcad cells
MPTP block – blocks calcium-induced mitochondrial swelling; isolated mouse mitochondria, Ca2+ swelling absorbance, 30 min; inhibition, % at 10 µM; 360,000 compounds, 1.4% hits; AID 602449;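 active = inhibition of 50% or more, scaled per plate between neutral and stimulator controls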;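 also: 0% = DMSO wells given calcium and 100% = 1 mM EGTA wells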
Mdm2-MdmX inh – disrupts the human Mdm2-MdmX interaction; O15151+Q00987; SaOS-2 split-luciferase Mdm2/MdmX complementation, luminescence; inhibition, % at 8 µM; 330,000 compounds, 3% hits; AID 485346;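 active = inhibition of at least 50% at 8 µM in the primary screen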
Target sequence (O15151 whole entry, looked up): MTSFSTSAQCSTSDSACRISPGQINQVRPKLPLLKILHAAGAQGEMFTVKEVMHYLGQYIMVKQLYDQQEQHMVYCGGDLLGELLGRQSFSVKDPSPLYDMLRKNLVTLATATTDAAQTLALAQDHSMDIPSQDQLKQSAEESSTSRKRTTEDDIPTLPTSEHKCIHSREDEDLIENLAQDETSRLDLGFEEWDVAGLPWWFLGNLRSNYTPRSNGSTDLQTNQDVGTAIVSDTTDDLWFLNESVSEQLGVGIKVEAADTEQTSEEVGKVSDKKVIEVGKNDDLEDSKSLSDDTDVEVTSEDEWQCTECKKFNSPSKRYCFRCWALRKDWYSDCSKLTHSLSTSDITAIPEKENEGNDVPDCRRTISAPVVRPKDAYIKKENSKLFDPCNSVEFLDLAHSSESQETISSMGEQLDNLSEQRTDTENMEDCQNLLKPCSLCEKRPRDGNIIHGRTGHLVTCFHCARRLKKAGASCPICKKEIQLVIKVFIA
Target sequence (Q00987 whole entry, looked up): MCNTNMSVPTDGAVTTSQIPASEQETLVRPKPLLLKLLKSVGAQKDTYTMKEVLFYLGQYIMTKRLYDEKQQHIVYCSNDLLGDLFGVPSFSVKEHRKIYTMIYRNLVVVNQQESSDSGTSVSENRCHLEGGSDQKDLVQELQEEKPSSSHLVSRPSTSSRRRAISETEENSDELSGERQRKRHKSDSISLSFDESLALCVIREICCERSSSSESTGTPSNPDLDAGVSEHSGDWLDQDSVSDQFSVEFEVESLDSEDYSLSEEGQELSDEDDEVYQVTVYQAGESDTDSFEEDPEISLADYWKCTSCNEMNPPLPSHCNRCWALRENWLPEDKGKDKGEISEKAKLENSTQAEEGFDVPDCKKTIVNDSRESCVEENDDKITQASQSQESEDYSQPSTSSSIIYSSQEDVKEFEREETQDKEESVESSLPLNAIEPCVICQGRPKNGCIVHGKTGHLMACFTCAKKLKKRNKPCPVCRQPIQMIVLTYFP
The depositor's hits bear a star; / = not tested or not shown.

SMILES	Beta cell apopt	NR3A LBD binder	Gli-Sufu block	CSC inhib	MPTP block	Mdm2-MdmX inh
Cn1cccc1-c1nc2ccc(NC(=O)c3cccs3)cc2[nH]1	16	16*	-15	-8	6	-13
N#C/C(=C/c1cccn1-c1cccc(C(=O)O)c1)c1ccc(F)cc1	/	0	1	/	-1	/
Nc1ccc(N(c2ccccc2)c2ccc(N)cc2)cc1	/	-3	20	90*	3	8
O=C(NCCCN1CCOCC1)c1ccc(/C=C2\Oc3ccccc3N(Cc3ccccc3F)C2=O)cc1	-3	-10	4	43	0	48
COc1cc(Cn2c3ccc(NC(=S)NCc4ccc(C)cc4)cc3c(=O)n2C)ccc1F	/	/	/	/	4	/
C/C(=N\NC(=O)c1cc(-c2ccc(C)s2)[nH]n1)c1ccncc1	2	2	-15	-7	0	13
COCCNC(=O)CSc1cc(=O)n(C)c2cc(Cl)ccc12	2	-5	-4	-13	1	13
CC(CC(=O)O)CC(=O)Nc1cc([N+](=O)[O-])ccc1O (stereo unspecified)	-11	-1	-2	-14	-1	-3
OCCN1CCN(CC(O)COCc2ccc3c(c2)OCO3)CC1 (stereo unspecified)	2	11*	1	1	-2	9
Cc1cc(C)nc(N2CCN(c3ccc(F)cc3)CC2)n1	/	2	-5	/	0	7
CC(Sc1nc2ccccc2s1)C(=O)Nc1ccc2c(c1)OCO2 (stereo unspecified)	3	0	-3	-5	14	17
N#Cc1ccc(COC(=O)CN2C(=O)NC3(CCCC3)C2=O)cc1	/	3	-2	/	0	10
COc1ccc(-c2csc(Nc3ccc(C)cn3)n2)cc1	5	16*	-53	7	10	-124
CC1(c2nc3ccccc3[nH]2)CCC(=O)N1Cc1cccs1 (stereo unspecified)	/	/	/	/	1	/
CC(=O)Nc1ccc(NC(=O)c2cc(=O)c3cc(C)c(C)cc3o2)cc1	-8	12*	-15	-7	3	33
Cc1cc(C)c(OCC(=O)OC(C)C(=O)NC2CC2)c(C)c1 (stereo unspecified)	2	5	3	17	0	-1
CC(OC(=O)Nc1ccccc1)C(=O)OC1CCCCC1 (stereo unspecified)	/	2	-6	/	0	/
O=C(c1cnn2c(C(F)(F)F)cc(-c3ccc4c(c3)OCO4)nc12)N1CCCCC1	-2	0	11	-6	1	-2
COc1ccc(N/C=C/C(=O)c2ccc(C)cc2)c([N+](=O)[O-])c1	6	20*	-83	-3	0	-19
O=c1nc(-c2ccccc2)c2cc(SC(F)F)ccc2[nH]1	/	0	0	11	0	19
O=C(CCSc1ccc(Br)cc1)c1ccc(O)cc1	-17	12*	2	33	7	27
O=c1cc(-c2ccccc2Cl)oc2ccc([N+](=O)[O-])c(O)c12	1	-12	2	37	6	15
COc1ccc(NC(=O)c2cc(-c3ccccc3)oc2C)cc1	3	18*	5	-7	6	8
CN(C)S(=O)(=O)N1CCN(C(=O)c2cccc(Br)c2)CC1	-4	11*	0	4	-1	9
Cc1ccc(NC(=O)CCN2C(=O)C3C4CCC(C4)C3C2=O)cc1[N+](=O)[O-] (stereo unspecified)	-4	1	-7	-2	0	-1
SMILES	Beta cell apopt	NR3A LBD binder	Gli-Sufu block	CSC inhib	MPTP block	Mdm2-MdmX inh
Cc1cccc(/C=N/n2c(C3CCCCC3)n[nH]c2=S)c1	/	-1	2	/	1	7
CC(C)c1cc(C(C)C)n2nc(N)nc2n1	-8	10*	-7	-1	1	1
CN(CC(=O)N1CCc2ccccc21)S(=O)(=O)c1ccc(Br)s1	0	15*	0	8	1	-4
COC(=O)C1=NN(c2cccc(C)c2)C2C(=O)N(c3ccccc3OC)C(=O)C12 (stereo unspecified)	6	4	-11	-5	0	6
NC(=O)c1cc(S(=O)(=O)NCc2cccc(Br)c2)cs1	-6	0	11	2	-3	2
O=C(CCNC(=O)C1CCN(S(=O)(=O)c2ccccc2)CC1)NCCc1cccc(F)c1	-5	-2	17	-2	0	1
O=C(CSc1nc(-c2ccccc2)nc2c1Cc1ccccc1O2)Nc1ccc(C(=O)O)cc1	/	32*	-6	/	4	/
COc1ccc(CCN2C(=O)C=CC2=O)cc1OC	/	20*	6	/	-1	/
CN=C(Nc1cc(Cl)ccc1Cl)SC1CC(=O)N(c2ccc(C(=O)OC)cc2)C1=O (stereo unspecified)	7	14*	8	7	-1	32
